Laboratory results reported in the supplement of paper PMC11219838.
A number with no mark means an inactive call.

system: Caenorhabditis elegans L1 (N2); test: survival and reproduction score of C. elegans L1 (0: 0-10 living worms, 1: 11-20, 2: 21-50, 3: >50, 4: overgrown) (score 0-4); higher = more worms, less nematicidal, active = 1 or less; extreme values may be limits of the assay; settings: 60 µM; 6 days; temperature: 20 °C
Method in brief: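 Each 96-well well received about 20 synchronized N2 L1 worms of C. elegans, E. coli HB101 and liquid NGM, plus compound pinned to 60 µM final (0.6% v/v DMSO). Sealed plates were incubated with shaking at 200 rpm, 20 °C, for 6 days. Survival and reproduction were rated under a dissection microscope as an ordinal score of living worms per well, averaged across biological replicates. The scale spanned 0 (0–10 worms) to 4 (overgrown, starved), and there were two replicates.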

| SMILES | survival and reproduction score |
| --- | --- |
| Cc1cc(Cl)ccc1OCc1nc(-c2cccnc2)no1 | 4 |
| CNC(=O)c1ccccc1-c1nc(-c2ccccc2Cl)no1 | 4 |
| Cc1cccc(-c2noc(-c3ccc(C)c(Cl)c3)n2)c1 | 4 |
| O=C(Nc1cccc(-c2noc(-c3cccnc3)n2)c1)c1cccs1 | 4 |
| COc1ccc(-c2nnc(SCC(=O)Nc3ccccc3C(C)C)o2)cc1 | 4 |
| Cc1cc(C)cc(OCc2nc(-c3ccccc3Cl)no2)c1 | 4 |
| Clc1ccccc1OCc1nc(-c2cccs2)no1 | 4 |
| Clc1ccc(OCc2nc(-c3ccc(Br)o3)no2)cc1 | 3.5 |
| COC(=O)c1ccc(CSc2nnc(-c3ccc(OC)cc3)o2)cc1 | 4 |
| COc1ccc(-c2nnc(SCc3ccccc3C)o2)cc1 | 4 |
| Cc1ccc(-c2noc(-c3ccccc3C(=O)N3CCC(C)CC3)n2)cc1 | 4 |
| COc1ccccc1-c1nc(-c2ccc(Cl)cc2Cl)no1 | 4 |
| Clc1ccc(-c2nc(C3CCCCC3)no2)cc1 | 4 |
| COc1ccc(Br)cc1-c1noc(-c2ccncc2)n1 | 4 |
| COc1ccccc1OCc1nc(-c2cccc(C)c2)no1 | 4 |
| Cc1ccc(-c2nnc(SCc3ccccc3F)o2)cc1 | 4 |
| CC(C)CCC(=O)Nc1ccccc1-c1nc(-c2ccccn2)no1 | 2 |
| O=C(Nc1ccc(-c2noc(-c3ccccn3)n2)cc1)c1cccc(Cl)c1 | 4 |
| O=C(Nc1ccc(-c2noc(COc3ccccc3Cl)n2)cc1)c1ccccn1 | 4 |
| O=C(CSc1nnc(-c2ccc(Cl)cc2)o1)NC1CC2CCC1C2 (centres undefined) | 4 |

| SMILES | survival and reproduction score |
| --- | --- |
| Cc1ccoc1-c1nnc(-c2ccco2)o1 | 3.5 |
| CCC(=O)Nc1ccccc1-c1nc(-c2ccncc2)no1 | 1 (active) |
| CCCCC(=O)Nc1ccccc1-c1nc(-c2ccncc2)no1 | 4 |
| Cc1ccccc1-c1nc(-c2ccc3c(c2)OCO3)no1 | 2.5 |
| Cc1ccccc1-c1noc(-c2ccccc2OCC(N)=O)n1 | 4 |
| COc1nc(C)ccc1-c1noc(-c2ccc(F)cc2)n1 | 4 |
| CCn1c(SCc2nc(-c3cccs3)no2)nnc1-c1ccco1 | 2 |
| Cc1cccc(-c2noc(-c3cccc(Br)c3)n2)c1 | 4 |
| CC(C)Oc1ccc(-c2nc(-c3cccnc3)no2)cc1 | 0 (active) |
| Cn1c(SCc2cccc(F)c2)nnc1-c1ccco1 | 4 |
| Brc1ccc(CSc2nnc(-c3ccco3)o2)cc1 | 0 (active) |
| Cc1cc(OCc2nc(-c3ccncc3)no2)c(C)c(C)c1Br | 4 |
| Cc1ccc(OCc2nc(-c3ccc(Cl)cc3)no2)c(C)c1 | 4 |
| O=C(CSc1nnc(-c2ccco2)o1)Nc1ccc(Br)cn1 | 4 |
| Clc1ccccc1OCc1nc(-c2ccc(Br)cc2)no1 | 4 |
| COc1ccc(-c2nnc(SCC(=O)Nc3cccc(Cl)c3Cl)o2)cc1 | 4 |
| CC(=O)Nc1ccc(-c2nc(-c3ccccc3)no2)cc1 | 4 |
| Cc1ccc(-c2nnc(SCC(=O)NCCc3ccccc3)o2)cc1 | 4 |
| Clc1ccc(-c2noc(-c3ccncc3)n2)cc1 | 3.5 |
